Experimental data reported in the supplement of paper PMC10849652.
About 8,800 targets were measured; listed, in parts, are those with a hit and a random draw of the rest. About 0.5% of all pairs of compound and target were hits. A number with no mark means an inactive call.

Tests used:
Experiment in all cases: log2 fold change, soluble protein after heating vs DMSO (PISA); higher = thermal stabilisation; K562 lysate, 10 uM; active = over 0.2 and 3.5 SD of the protein, either way, in both replicates (recomputed)
lapatinib = compound: CS(=O)(=O)CCNCc1ccc(-c2ccc3ncnc(Nc4ccc(OCc5cccc(F)c5)c(Cl)c4)c3c2)o1 [lapatinib]
Summary of the method: (§1)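 Following dounce homogenisation of K562 pellets in PBS pH 7.4 with 1 mM MgCl2, crude extract at 1 mg/mL protein was incubated for 30 min with 10 μM compound. Aliquots were then heated for 3 min over 48°C-58°C and pooled, NP-40 was added to 0.5% at 4°C, and soluble protein was recovered as the supernatant at 21,000xg for 90 min. Channel-sum-equalised TMTpro 16plex LC-MS/MS quantified this protein. Each value, from duplicates, is a log-two fold change in thermal stability relative to solvent controls.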

pictilisib = compound: CS(=O)(=O)N1CCN(Cc2cc3nc(-c4cccc5[nH]ncc45)nc(N4CCOCC4)c3s2)CC1 [pictilisib]
Summary of the method: as §1

crizotinib = compound: C[C@@H](Oc1cc(-c2cnn(C3CCNCC3)c2)cnc1N)c1c(Cl)ccc(F)c1Cl [crizotinib]
Summary of the method: as §1

[1] = compound: C[C@H](C1=CC=C(C=C1)C(=O)NC2=C3C=CNC3=NC=C2)N
Summary of the method: as §1

duvelisib = compound: C[C@H](Nc1ncnc2nc[nH]c12)c1cc2cccc(Cl)c2c(=O)n1-c1ccccc1 [duvelisib]
Summary of the method: as §1

gandotinib = compound: Cc1cc(Nc2cc(CN3CCOCC3)c3nc(C)c(Cc4ccc(Cl)cc4F)n3n2)n[nH]1 [gandotinib]
Summary of the method: as §1

tozasertib = compound: Cc1cc(Nc2cc(N3CCN(C)CC3)nc(Sc3ccc(NC(=O)C4CC4)cc3)n2)n[nH]1 [tozasertib]
Summary of the method: as §1

doramapimod = compound: Cc1ccc(-n2nc(C(C)(C)C)cc2NC(=O)Nc2ccc(OCCN3CCOCC3)c3ccccc23)cc1 [doramapimod]
Summary of the method: as §1

bafetinib = compound: Cc1ccc(NC(=O)c2ccc(CN3CC[C@H](N(C)C)C3)c(C(F)(F)F)c2)cc1Nc1nccc(-c2cncnc2)n1 [bafetinib]
Summary of the method: as §1

[2] = compound: Cc1cccc(CC(=O)N2CCc3c2ccc(-c2cn(C)c4ncnc(N)c24)c3F)n1
Summary of the method: as §1

nilotinib = compound: Cc1cn(-c2cc(NC(=O)c3ccc(C)c(Nc4nccc(-c5cccnc5)n4)c3)cc(C(F)(F)F)c2)cn1 [nilotinib]
Summary of the method: as §1

[3] = compound: Cc1nc(Nc2n[nH]c3c2CN(C(=O)N[C@H](CN(C)C)c2ccccc2)C3(C)C)c2sccc2n1
Summary of the method: as §1

dasatinib = compound: Cc1nc(Nc2ncc(C(=O)Nc3c(C)cccc3Cl)s2)cc(N2CCN(CCO)CC2)n1 [dasatinib]
Summary of the method: as §1

[4] = compound: Cc1ncc(-c2ccnc(Nc3ccc(S(C)(=O)=O)cc3)n2)n1C(C)C
Summary of the method: as §1

[5] = compound: Cn1cc(-c2ccc3c(c2)CCN3C(=O)Cc2cccc(C(F)(F)F)c2)c2c(N)ncnc21
Summary of the method: as §1

quisinostat = compound: Cn1cc(CNCC2CCN(c3ncc(C(=O)NO)cn3)CC2)c2ccccc21 [quisinostat]
Summary of the method: as §1

tipifarnib = compound: Cn1cncc1[C@@](N)(c1ccc(Cl)cc1)c1ccc2c(c1)c(-c1cccc(Cl)c1)cc(=O)n2C [tipifarnib]
Summary of the method: as §1

[6] = compound: NC(=O)Nc1cc(-c2cccc(F)c2)sc1C(=O)N[C@H]1CCCNC1
Summary of the method: as §1

[7] = compound: NC(=O)c1cnc(N[C@@H]2CCCC[C@@H]2N)nc1Nc1cccc(-n2nccn2)c1
Summary of the method: as §1

[8] = compound: NC1(c2ccc(-c3nc4ccn5c(=O)[nH]nc5c4cc3-c3ccccc3)cc2)CCC1
Summary of the method: as §1

UniProt Q8TCG2, sequence (Q8TCG2 whole entry, looked up): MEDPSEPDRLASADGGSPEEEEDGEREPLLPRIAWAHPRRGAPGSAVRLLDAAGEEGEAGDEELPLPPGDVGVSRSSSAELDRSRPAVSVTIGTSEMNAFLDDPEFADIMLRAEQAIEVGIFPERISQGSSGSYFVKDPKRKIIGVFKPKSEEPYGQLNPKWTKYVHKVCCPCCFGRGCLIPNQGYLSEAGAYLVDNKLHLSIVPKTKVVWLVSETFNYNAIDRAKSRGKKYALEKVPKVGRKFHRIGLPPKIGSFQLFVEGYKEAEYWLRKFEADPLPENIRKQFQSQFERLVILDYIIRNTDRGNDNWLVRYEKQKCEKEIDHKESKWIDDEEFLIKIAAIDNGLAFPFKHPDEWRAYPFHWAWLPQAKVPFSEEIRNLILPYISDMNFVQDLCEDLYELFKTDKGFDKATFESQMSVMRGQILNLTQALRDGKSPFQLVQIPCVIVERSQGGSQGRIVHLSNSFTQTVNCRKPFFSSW
UniProt Q9Y2I7, sequence (Q9Y2I7 whole entry, looked up): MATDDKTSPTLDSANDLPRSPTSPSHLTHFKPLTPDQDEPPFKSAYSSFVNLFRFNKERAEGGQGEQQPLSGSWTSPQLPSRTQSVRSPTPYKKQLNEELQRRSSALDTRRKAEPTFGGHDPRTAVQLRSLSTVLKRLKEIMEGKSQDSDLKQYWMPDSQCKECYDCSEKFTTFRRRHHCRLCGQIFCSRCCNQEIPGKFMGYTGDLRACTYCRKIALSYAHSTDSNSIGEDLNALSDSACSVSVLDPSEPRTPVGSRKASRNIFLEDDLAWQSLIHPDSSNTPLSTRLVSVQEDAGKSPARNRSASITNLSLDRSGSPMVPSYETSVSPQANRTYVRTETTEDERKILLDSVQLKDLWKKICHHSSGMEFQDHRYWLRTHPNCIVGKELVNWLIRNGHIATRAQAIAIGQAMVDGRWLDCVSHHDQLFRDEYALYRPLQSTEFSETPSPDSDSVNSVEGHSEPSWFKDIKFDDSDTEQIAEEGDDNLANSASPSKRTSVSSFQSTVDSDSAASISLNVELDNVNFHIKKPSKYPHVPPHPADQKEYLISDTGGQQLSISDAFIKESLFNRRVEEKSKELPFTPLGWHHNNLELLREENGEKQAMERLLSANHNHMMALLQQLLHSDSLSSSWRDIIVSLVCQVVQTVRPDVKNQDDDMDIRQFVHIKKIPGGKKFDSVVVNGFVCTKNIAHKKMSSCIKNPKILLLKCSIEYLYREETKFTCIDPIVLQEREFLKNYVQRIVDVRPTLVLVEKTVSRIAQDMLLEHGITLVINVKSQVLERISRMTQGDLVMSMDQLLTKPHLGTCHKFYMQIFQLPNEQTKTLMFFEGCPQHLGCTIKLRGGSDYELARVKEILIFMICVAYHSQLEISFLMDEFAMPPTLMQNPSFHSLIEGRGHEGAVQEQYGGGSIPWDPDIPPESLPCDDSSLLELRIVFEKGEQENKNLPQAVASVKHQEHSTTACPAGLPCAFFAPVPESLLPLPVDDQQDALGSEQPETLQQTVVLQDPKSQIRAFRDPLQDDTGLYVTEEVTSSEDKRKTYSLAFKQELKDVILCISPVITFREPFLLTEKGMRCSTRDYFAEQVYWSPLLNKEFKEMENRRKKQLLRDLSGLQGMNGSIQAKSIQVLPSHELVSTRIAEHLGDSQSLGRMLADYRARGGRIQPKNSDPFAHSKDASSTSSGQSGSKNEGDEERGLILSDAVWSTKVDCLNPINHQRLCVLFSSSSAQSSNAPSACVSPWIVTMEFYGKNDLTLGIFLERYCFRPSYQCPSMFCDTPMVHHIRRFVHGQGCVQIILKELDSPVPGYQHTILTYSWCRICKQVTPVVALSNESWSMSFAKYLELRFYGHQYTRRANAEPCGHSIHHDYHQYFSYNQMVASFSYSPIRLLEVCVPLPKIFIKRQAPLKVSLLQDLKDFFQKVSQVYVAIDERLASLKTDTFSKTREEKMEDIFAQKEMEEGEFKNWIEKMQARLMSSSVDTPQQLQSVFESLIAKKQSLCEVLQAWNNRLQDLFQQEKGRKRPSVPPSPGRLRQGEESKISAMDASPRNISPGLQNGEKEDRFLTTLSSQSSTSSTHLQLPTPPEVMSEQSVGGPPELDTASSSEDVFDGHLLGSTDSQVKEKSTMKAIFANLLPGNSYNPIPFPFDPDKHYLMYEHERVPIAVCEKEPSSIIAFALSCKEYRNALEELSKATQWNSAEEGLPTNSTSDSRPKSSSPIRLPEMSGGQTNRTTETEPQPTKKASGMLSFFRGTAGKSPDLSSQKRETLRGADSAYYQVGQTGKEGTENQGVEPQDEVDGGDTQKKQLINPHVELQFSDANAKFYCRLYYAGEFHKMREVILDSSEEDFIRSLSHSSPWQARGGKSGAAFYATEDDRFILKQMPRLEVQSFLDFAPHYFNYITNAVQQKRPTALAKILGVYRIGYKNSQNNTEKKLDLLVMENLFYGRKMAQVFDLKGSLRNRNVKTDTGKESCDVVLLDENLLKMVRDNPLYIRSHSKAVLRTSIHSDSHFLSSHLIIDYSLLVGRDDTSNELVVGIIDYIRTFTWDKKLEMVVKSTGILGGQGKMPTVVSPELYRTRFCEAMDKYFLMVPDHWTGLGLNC
UniProt Q9Y6I8, sequence (Q9Y6I8 whole entry, looked up): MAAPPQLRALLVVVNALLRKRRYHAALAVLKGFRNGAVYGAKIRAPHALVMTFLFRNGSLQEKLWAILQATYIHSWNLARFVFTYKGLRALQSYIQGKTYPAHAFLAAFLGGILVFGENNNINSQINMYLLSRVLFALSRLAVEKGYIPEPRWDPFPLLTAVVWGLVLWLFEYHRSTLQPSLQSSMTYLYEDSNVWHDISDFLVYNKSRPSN
UniProt Q8IZ21, sequence (Q8IZ21 whole entry, looked up): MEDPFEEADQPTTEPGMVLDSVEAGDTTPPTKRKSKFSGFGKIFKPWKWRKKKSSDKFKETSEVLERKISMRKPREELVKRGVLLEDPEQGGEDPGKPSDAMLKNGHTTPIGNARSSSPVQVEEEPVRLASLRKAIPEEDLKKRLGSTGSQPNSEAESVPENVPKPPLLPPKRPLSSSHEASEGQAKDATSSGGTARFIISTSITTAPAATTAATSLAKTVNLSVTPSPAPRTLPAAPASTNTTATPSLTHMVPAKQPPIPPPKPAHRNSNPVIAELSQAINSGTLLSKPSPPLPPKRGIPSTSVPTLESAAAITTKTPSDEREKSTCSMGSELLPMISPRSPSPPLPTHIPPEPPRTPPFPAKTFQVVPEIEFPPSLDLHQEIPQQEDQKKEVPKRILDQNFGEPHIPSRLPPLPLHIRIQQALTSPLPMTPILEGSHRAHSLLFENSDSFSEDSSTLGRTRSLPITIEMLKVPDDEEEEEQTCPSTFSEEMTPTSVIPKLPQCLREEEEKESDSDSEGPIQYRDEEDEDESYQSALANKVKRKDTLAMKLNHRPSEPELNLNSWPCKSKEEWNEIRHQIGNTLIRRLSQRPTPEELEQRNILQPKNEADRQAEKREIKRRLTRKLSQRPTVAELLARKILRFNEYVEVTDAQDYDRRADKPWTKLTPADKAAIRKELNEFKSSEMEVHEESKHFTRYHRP
UniProt O43175, sequence (O43175 whole entry, looked up): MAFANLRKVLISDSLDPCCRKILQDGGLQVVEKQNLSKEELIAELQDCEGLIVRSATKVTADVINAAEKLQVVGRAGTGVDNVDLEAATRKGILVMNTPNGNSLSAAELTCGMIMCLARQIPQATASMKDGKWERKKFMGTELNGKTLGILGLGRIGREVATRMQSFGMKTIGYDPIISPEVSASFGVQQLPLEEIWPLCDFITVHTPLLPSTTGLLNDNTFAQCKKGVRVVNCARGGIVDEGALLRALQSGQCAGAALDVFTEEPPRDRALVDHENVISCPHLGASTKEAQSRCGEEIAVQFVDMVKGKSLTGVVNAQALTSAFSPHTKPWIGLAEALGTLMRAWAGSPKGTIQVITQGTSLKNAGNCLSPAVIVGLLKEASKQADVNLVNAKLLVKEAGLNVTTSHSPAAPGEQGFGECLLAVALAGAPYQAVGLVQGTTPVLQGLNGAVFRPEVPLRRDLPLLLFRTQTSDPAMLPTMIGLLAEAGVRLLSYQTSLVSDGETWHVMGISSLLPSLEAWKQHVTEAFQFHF
UniProt Q9UNP9, sequence (Q9UNP9 whole entry, looked up): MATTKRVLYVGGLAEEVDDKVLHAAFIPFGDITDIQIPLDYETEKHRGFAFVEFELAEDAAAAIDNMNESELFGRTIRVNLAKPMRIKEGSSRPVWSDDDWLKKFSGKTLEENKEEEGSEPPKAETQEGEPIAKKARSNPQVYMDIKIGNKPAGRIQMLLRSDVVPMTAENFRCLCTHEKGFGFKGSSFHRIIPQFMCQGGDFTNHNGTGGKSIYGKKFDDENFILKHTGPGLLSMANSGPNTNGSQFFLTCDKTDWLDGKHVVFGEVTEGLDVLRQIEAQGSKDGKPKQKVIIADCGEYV
UniProt Q9H7Z7, sequence (Q9H7Z7 whole entry, looked up): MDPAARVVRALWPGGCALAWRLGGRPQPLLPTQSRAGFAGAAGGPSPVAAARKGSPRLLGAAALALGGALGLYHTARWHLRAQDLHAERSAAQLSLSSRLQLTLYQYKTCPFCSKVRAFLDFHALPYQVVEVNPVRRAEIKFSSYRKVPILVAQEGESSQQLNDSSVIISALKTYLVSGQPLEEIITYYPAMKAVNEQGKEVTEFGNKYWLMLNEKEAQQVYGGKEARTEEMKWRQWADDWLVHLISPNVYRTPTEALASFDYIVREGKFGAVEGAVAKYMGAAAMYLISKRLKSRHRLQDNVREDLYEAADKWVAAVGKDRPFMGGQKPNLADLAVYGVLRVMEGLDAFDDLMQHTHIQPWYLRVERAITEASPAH
UniProt P28065, sequence (P28065 whole entry, looked up): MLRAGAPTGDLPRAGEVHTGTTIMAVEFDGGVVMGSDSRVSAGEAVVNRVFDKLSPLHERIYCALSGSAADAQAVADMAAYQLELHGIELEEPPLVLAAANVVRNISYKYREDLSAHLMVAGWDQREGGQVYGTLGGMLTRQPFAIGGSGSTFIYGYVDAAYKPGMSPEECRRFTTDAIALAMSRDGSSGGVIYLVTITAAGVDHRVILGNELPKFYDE

Target	log2 fold change (lapatinib)	log2 fold change (pictilisib)	log2 fold change (crizotinib)	log2 fold change [1]	log2 fold change (duvelisib)	log2 fold change (gandotinib)	log2 fold change (tozasertib)	log2 fold change (doramapimod)	log2 fold change (bafetinib)	log2 fold change [2]	log2 fold change (nilotinib)	log2 fold change [3]	log2 fold change (dasatinib)	log2 fold change [4]	log2 fold change [5]	log2 fold change (quisinostat)	log2 fold change (tipifarnib)	log2 fold change [6]	log2 fold change [7]	log2 fold change [8]
PHACTR4 isoform 2 (UniProt Q8IZ21)	-0.015	-0.014	-0.005	0.764 (active)	0	-0.121	-0.03	-0.003	0.022	-0.196	0.005	-0.004	0.022	-0.016	0.012	-0.017	-0.015	-0.006	-0.002	-0.027
POLB (UniProt P06746)	0.017	0.075	-0.003	0.011	0.018	-0.041	-0.015	-0.003	-0.024	-0.009	0.035	-0.013	0	-0.026	0.008	-0.028	0.002	0.022	0.012	-0.053
PXMP4 (UniProt Q9Y6I8)	-0.071	0.066	-0.29	-0.068	-0.112	-0.221	-0.034	0.238	-0.148	0.194	-0.011	0.014	0.078	0.013	-0.092	-0.146	0.846 (active)	0.018	-0.018	-0.215
PTGES2 (UniProt Q9H7Z7)	0.637 (active)	0.153	-0.052	-0.013	0.029	0.236	0.329	0.341	0.176	0.009	0.446	-0.044	0.01	-0.019	0.015	-0.046	-0.057	-0.012	-0.056	-0.078
PSMB9 (UniProt P28065)	-0.093	0.028	-0.098	-0.033	0.01	0.013	-0.087	-0.033	-0.25	0.022	0.019	0.092	-0.031	-0.098	-0.033	-0.213	0.024	0.027	0.034	-0.076
PHGDH (UniProt O43175)	-0.053	0.005	0	0.076	0	-0.071	0.019	-0.039	0.032	-0.055	0.013	-0.025	-0.077	0.005	0.021	-0.032	0.018	-0.032	0.006	0.054
PKN1 isoform 2 (UniProt Q16512)	0.038	-0.005	-0.032	0.095	-0.014	-0.233	-0.005	0.108	-0.069	0.04	-0.014	-0.098	-0.14	-0.002	0	0.102	0.009	-0.128	-0.054	-0.004
PDXDC1 (UniProt Q6P996)	-0.025	-0.019	-0.056	-0.011	0.019	0	0.01	0.007	-0.128	0.062	0.058	0.064	-0.098	-0.024	0.022	-0.035	-0.074	0.019	0.042	0.012
PTGR2 (UniProt Q8N8N7)	-0.003	0.014	-0.029	-0.04	0.02	0.01	0.04	-0.04	-0.003	-0.004	0.024	-0.044	0.012	0.025	0.024	-0.008	0.034	-0.011	-0.002	0.011
POLR2F (UniProt P61218)	0.036	-0.062	-0.024	1.12 (active)	-0.018	-0.166	0.156	0.025	-0.076	-0.189	0.023	-0.019	0.274	0.107	-0.015	-0.034	0.015	0.008	-0.052	-0.021
PI4K2B (UniProt Q8TCG2)	0.009	0.039	-0.203	0.134	0.143	0.041	0.019	-0.026	-0.017	0.003	-0.037	0.021	-0.021	0.069	0.092	0.063	-0.036	0.076	0.689 (active)	0.009
PTGS1 isoform 6 (UniProt P23219)	0.004	-0.068	0.007	-0.236 (active)	-0.001	0.109	0.029	0.036	-0.079	0.093	0.021	0.058	0.034	0.043	0.053	-0.04	-0.039	0.022	-0.008	0.001
PIKFYVE (UniProt Q9Y2I7)	-0.039	-0.06	-0.002	-0.058	-0.013	0.01	-0.014	0.029	-0.053	0.066	0.017	-0.017	-0.022	-0.015	0.009	-0.014	-0.035	0.007	0.027	-0.005
PHKA2 (UniProt P46019)	-0.085	-0.042	0.048	0.022	-0.01	-0.035	-0.015	0.013	-0.109	-0.012	0.005	0.163	-0.05	0.019	-0.028	-0.148	0.015	0.302 (active)	0.001	-0.037
PPIE (UniProt Q9UNP9)	0.03	0	-0.02	-0.234	0.006	0.144	0.014	0.062	0.009	0.102	-0.027	0.017	-0.017	-0.01	-0.016	-0.091	-0.003	-0.018	0.04	-0.034
